The results in this text go back to ChEMBL document CHEMBL3988442, “University of Dundee, Small-Polar-MMV Screening Library” (2021).

Assay [1] concerns the target T1, Aspartate--tRNA(Asp/Asn) ligase (Mycobacterium tuberculosis (strain ATCC 25618 / H37Rv)) (UniProt P9WFW3). Further: in the data most compounds retested in dose-response had high values.
T1 sequence (whole entry): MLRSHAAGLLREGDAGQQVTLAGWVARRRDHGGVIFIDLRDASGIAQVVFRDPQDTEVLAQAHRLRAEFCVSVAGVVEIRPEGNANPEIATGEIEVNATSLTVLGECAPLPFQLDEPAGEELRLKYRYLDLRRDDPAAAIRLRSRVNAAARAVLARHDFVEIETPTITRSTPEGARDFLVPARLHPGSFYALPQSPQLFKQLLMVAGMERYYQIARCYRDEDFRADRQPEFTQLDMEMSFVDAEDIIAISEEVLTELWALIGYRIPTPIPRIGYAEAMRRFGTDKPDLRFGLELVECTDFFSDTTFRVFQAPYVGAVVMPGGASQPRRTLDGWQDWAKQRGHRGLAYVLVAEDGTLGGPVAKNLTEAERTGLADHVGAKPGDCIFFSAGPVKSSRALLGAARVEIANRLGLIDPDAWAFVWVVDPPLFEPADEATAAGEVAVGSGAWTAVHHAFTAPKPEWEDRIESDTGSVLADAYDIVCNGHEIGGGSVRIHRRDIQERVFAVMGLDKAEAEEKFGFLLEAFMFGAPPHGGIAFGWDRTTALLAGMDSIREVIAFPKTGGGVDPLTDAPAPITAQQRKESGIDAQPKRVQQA
The assay can be described thus: Assay for Asp RNA synthetase-1 from Mycobacterium tuberculosis. The assay is classed as functional. The arrangement: scale not given: direction of the effect not stated beside the values. As to conditions: 30 µM.

Assay [2] deals with Shiga toxin 2 (Escherichia coli O157:H7) (UniProt P09385+P09386). Description: E. coli 0.157:H7 Shiga Toxin SOP - stx2 screening assay. The arrangement: scale not given: direction of the effect not stated beside the values. The class given is functional. The following applies: 30 µM.

For `CC(Cn1cccn1)NC(=O)NCCc1ccc(Cl)s1` (stereo not given), the Percent Effect in assay [1] is 4.37%; in assay [2], -19.2%.
As to `COc1ccccc1C(=O)NC(CC(=O)O)c1cccs1` (stereo not given), the Percent Effect in assay [1] is 5.75%; in assay [2], -32.6%.
With `Cn1ccnc1CC1CCCN(C(=O)Nc2cccn(C)c2=O)C1` (stereo not given), the Percent Effect was 2.75% in assay [1] and -3.01% in assay [2].
Turning to `CCc1nnc2n1CCN(C(=O)c1ccc3[nH]cnc3c1)C2`, the Percent Effect is -2.2% in assay [1] and -13.3% in assay [2].
Regarding `Cn1cc(CN2C[C@@H]3COC[C@]3(COc3ccc(C#N)cn3)C2)cn1`, the Percent Effect in assay [1] was 3.33%; in assay [2], -7.69%.
For `Cc1ccc([C@@H]2CN(S(=O)(=O)c3cccs3)C[C@H]2N(C)C)cc1`, the figures for the Percent Effect in assay [1] and in assay [2] were -0.804% and 19.8%, respectively.
As for `CC(NC(=O)N(C)Cc1ccsc1)c1ccc2c(c1)CCC(=O)N2` (stereo not given), the Percent Effect is -2.72% in assay [1] and 29% in assay [2].
`CNC(=O)[C@H]1C[C@@H]2CN(C(=O)Nc3ccc(F)cc3)C[C@H]1O2`: the Percent Effect in assay [1] is -1.56%; in assay [2] it was -24.2%.
Consider `COc1cc(CNc2cnn(C)c2)cc2c1OCCO2`, for which the Percent Effect in assay [1] was -1.79%; in assay [2], 7.95%.
As to `O=C(Cc1cn2ccsc2n1)N1CCCC(n2cncn2)C1` (stereo not given), the Percent Effect in assay [1] was -0.0111%; in assay [2] it was -30%.
As for `Cc1oc(C)c(C(=O)NCc2cccnc2N(C)C)c1C`, the Percent Effect in assay [1] is -2.01%; in assay [2] it was 35.3%.
For `Cc1nc(C)n(CC2CCCN2Cc2cscn2)n1` (stereo not given), in that order: -5.82% and 24.1%.
The corresponding values for `CC(=O)N1CCC(C(=O)N(C)[C@@H]2CCC[C@@H](N3CCCC3)[C@@H]2O)CC1` are 1.35% and -6.16%.
With `OCc1ccc(Cl)c(NCc2cccnc2)c1`, the values for the Percent Effect in assay [1] and in assay [2] were 1.83% and -19.3%, respectively.
As for `CC(C)(O)CN1CCN(C(=O)c2cc3ccccc3c(=O)[nH]2)CC1`, the Percent Effect in assay [1] was -2.19%; in assay [2], -6.56%.
The corresponding values for `CC(=O)N1CCC2(CC1)C(=O)N(CC1CC1)c1ccccc12` are -1.18% and -4.33%.
As to `CCCc1nc(CN2CCOC(CNc3cccnn3)C2)cs1` (stereo not given), the Percent Effect worked out at 3.73% in assay [1] and 27.3% in assay [2].
With `COc1ccc(C(C)=O)c(OCC(=O)NC(C)c2ccc(F)cc2)c1` (stereo not given), the Percent Effect in assay [1] was -4.39%; in assay [2], -1.68%.
Consider `O=C(c1ccc[nH]1)N1C[C@H](OCc2cccnc2)[C@H]2COC[C@H]21`, for which the Percent Effect in assay [1] is 2.69%; in assay [2], -6.45%.
For `CCN(C)S(=O)(=O)N(CC)Cc1ccc2c(c1)OCO2`, the results for the Percent Effect in assay [1] and in assay [2] were 3.49% and 12.6%, respectively.
The corresponding values for `CCc1nnsc1C(=O)NCCn1nc2ccccn2c1=O` are -6.91% and -19.6%.
For `Cc1cc(C)n(C2CN(CC(=O)NC3CCOCC3)C2)n1`, in that order: -1.88% and -2.98%.
Regarding `CCC1(CC)Cc2ccccc2-c2nc(NCCO)[nH]c(=O)c21`, the Percent Effect in assay [1] came out at 6.5%; in assay [2], 17.7%.
For `CN(Cc1ccco1)Cc1ccccc1CNC(=O)c1ccncc1`, the Percent Effect was -0.97% in assay [1] and 12.1% in assay [2].
For the compound `Cc1cnc(CN(C)C2CCN(Cc3nc4ccccc4n3C)C2)o1` (stereo not given), the values for the Percent Effect in assay [1] and in assay [2] were -5.16% and -27.3%, respectively.
For `CC(C)NC(=O)C1CN(C(=O)Nc2ccccc2)CC12CCOCC2` (stereo not given), in that order: 12.7% and -4.72%.
As to `CCc1ncnc2c1CCN(Cc1ccccn1)CC2`, the Percent Effect in assay [1] was 0.378%; in assay [2], -29.9%.
As for `CCCN(C)C(=O)c1ccc2c(c1)[nH]c(=O)n2CCOCC`, the Percent Effect in assay [1] was -2.29%; in assay [2], -18.9%.
The corresponding values for `CC(C)n1c(C2CCCN(CCS(C)(=O)=O)C2)nc2ccccc21` (stereo not given) are 0.943% and 17.6%.
As to `COc1ccc2c(c1)CC(NC(=O)NCc1cccs1)CO2` (stereo not given), the Percent Effect in assay [1] was -4.82%; in assay [2] it was -8.88%.
